In PubChem BioAssay (Tox21):
Records with an inconclusive call do not appear. Calls of active or inactive are those of the source. Unless noted, calls come from the whole dose curve.

How the values were obtained:
[1] = Nuclear factor erythroid 2-related factor 2/antioxidant responsive element (Nrf2/ARE) small molecule agonists: qHTS cell viability counter screen in human keratinocytes (AID 1919968; active = well fitted curve in the direction sought with a large enough effect in the repeat runs; an effect the other way counts as inactive or inconclusive; note: nearly all actives have a fitted effect of over 55% in size)
Outline: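 Seed 1,500 KeratinoSens cells per well, then incubate 5 h at 37 C/5% CO2. Add compounds in DMSO and incubate 23 h. Add CellTiter-Fluor, wait 1 h and read fluorescence.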

[2] = target: Gonadotropin-releasing hormone receptor (Homo sapiens) (UniProt P30968); assay: Human gonadotropin-releasing hormone receptor (GnRHR) small molecule agonists, calcium flux assay in GnRHR-HEK293 cells (AID 1920063); note: nearly all actives have a fitted effect of over 35% in size
Outline: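 Cells: HEK293 stably expressing human GnRHR. Steps: overnight (18 h) culture, 1 h calcium dye loading at 37 C, compound addition, kinetic fluorescence read at 480/540 nm. Each compound tested at 15 concentrations in triplicate.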

[3] = target: KiSS-1 receptor (Homo sapiens) (UniProt Q969F8); assay: Human kisspeptin (KISS1R) small molecule agonists, calcium flux assay in KISS1R-HEK293 cells (AID 1920064; active = well fitted curve in the direction sought with a large enough effect in the repeat runs; an effect the other way counts as inactive or inconclusive)
Outline: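 Cells plated and incubated 18 h; dye added, 1 h at 37 C; compounds in DMSO pinned in; signal read at 480/540 nm every second for 3 min. Each compound tested at 15 concentrations in triplicate.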

[4] = G protein-coupled receptor (GPCR) small molecule agonists, calcium flux assay: HEK293 wild type cell line counter screen (AID 1920065)
Outline: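 Counter-screen of the Tox21 10K library for non-specific calcium release: dye-loaded cells received compounds in DMSO and were monitored by kinetic fluorescence (480/540 nm, 3 min). Fifteen concentrations, run in triplicate.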

[5] = p53 small molecule agonists, cell-based qHTS assay with human liver microsomes (AID 1963577)
Outline: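 p53RE-bla reporter cells were pre-incubated 5 h at 37 C, then treated with compounds plus human liver microsomes (0.5 mg/mL final) and NADPH (0.5 mg/mL final) for 16 h at 37 C. Beta-lactamase activity was read by LiveBLAzer fluorescence after 2 h at room temperature.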

[6] = p53 small molecule agonists, cell-based qHTS assay with rat liver microsomes (AID 1963578)
Outline: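 p53RE-bla cells were exposed to compounds together with rat liver microsomes (0.5 mg/mL final) and NADPH (0.5 mg/mL final) for 16 h at 37 C, then read by LiveBLAzer beta-lactamase fluorescence after 2 h at room temperature.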

[7] = p53 small molecule agonists, cell-based qHTS assay with human liver microsomes: qHTS cell viability counter screen (AID 1963579); note: nearly all actives have a fitted effect of over 45% in size
Outline: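 p53RE-bla cells (4,000/well) were pre-incubated 5 h at 37 C, then given compounds in DMSO plus human liver microsomes (0.5 mg/mL final) and NADPH (0.5 mg/mL final) for 16 h at 37 C. Viability was read by CellTiter-Glo luminescence.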

[8] = p53 small molecule agonists, cell-based qHTS assay with rat liver microsomes: qHTS cell viability counter screen (AID 1963580); note: nearly all actives have a fitted effect of over 45% in size
Outline: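 HCT-116 p53RE-bla, 4,000 cells/well, 5 h pre-incubation; cpd + rat liver microsomes 0.5 mg/mL + NADPH 0.5 mg/mL (final); 16 h, 37 C; CellTiter-Glo, 30 min RT; luminescence.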

[9] = p53 small molecule agonists, cell-based qHTS assay: qHTS cell viability counter screen (AID 1963581); note: nearly all actives have a fitted effect of over 45% in size
Outline: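 Cells: HCT-116 with p53 response element-driven beta-lactamase. Treatment: 16 h, 37 C, compounds in DMSO. Read: CellTiter-Glo luminescence after 30 min RT.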

[10] = target: 5-hydroxytryptamine receptor 2A (Homo sapiens) (UniProt P28223); assay: 5-hydroxytryptamine receptor 2A (HTR2A) small molecule antagonists, cell-based qHTS assay (AID 1963586); note: nearly all actives have a fitted effect of over 45% in size
Outline: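 Antagonist-mode intracellular calcium assay: DOI (4 nM) added after 5 min compound pre-incubation at room temperature to dye-loaded HTR2A-CHO cells. Fluorescence followed for 3 min, sampled every second.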

[11] = target: 5-hydroxytryptamine receptor 2A (Homo sapiens) (UniProt P28223); assay: 5-hydroxytryptamine receptor 2A (HTR2A) small molecule agonists, cell-based qHTS assay (AID 1963587); note: nearly all actives have a fitted effect of over 30% in size
Outline: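 Kinetic calcium-flux fluorescence (2 min, 1 sec intervals) after compound addition in agonist mode. HTR2A-CHO cells were cultured 18 h, then dye-loaded 1 h at 37 C.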

[12] = target: Muscarinic acetylcholine receptor M1 (Homo sapiens) (UniProt P11229); assay: Cholinergic receptor muscarinic 1 (CHRM1) small molecule antagonists, cell-based qHTS assay (AID 1963588); note: nearly all actives have a fitted effect of over 40% in size
Outline: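 CHRM1-CHO calcium-flux assay, antagonist mode. Cells were seeded 18 h, dye-loaded 1 h at 37 C and given compound for 5 min at RT, then acetylcholine was added at 50nM. FDSS fluorescence was read 3 min; 15 concentrations, three runs.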

[13] = target: Muscarinic acetylcholine receptor M1 (Homo sapiens) (UniProt P11229); assay: Cholinergic receptor muscarinic 1 (CHRM1) small molecule agonists, cell-based qHTS assay (AID 1963589); note: nearly all actives have a fitted effect of over 35% in size
Outline: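 Agonist-mode qHTS in CHO cells stably carrying human muscarinic M1. Intracellular calcium is tracked by fluorescence every second after compound transfer; each compound runs at 15 concentrations in three independent runs.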

[14] = cAMP Responsive Elements (CRE) small molecule agonists, cell-based qHTS assay (AID 1963590)
Outline: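 Agonist mode qHTS in CRE-bla HEK 293T cells: compounds dosed from DMSO for 3 h at 37 C/5% CO2, followed by LiveBLAzer B/G FRET substrate for 2 h at room temperature.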

[15] = cAMP Responsive Elements (CRE) small molecule antagonists, cell-based qHTS assay (AID 1963591; active = well fitted inhibition curve with a large enough effect in the signal ratio in the repeat runs, not every such curve was filed as active; the % refers to the signal ratio)
Outline: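 Antagonist mode: test compounds are co-incubated with the adenylyl cyclase activator NKH477 (0.25 uM final) on CRE-bla HEK293T cells for 3 h at 37 °C, followed by LiveBLAzer substrate loading.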

[16] = target: Beta-2 adrenergic receptor (Homo sapiens) (UniProt P07550); assay: Adrenergic beta2 receptor (ADRB2) small molecule antagonists, cell-based qHTS assay (AID 1963592); note: series mostly up to about 92 µM; nearly all actives have a fitted effect of over 50% in size
Outline: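 Cells (CHO, stable ADRB2 overexpression) incubated 18-20hr at 37C; compounds added from DMSO; agonist mix (1nM isoproterenol, 100uM IBMX, 25uM Ro-20-1724) added; 0.5hr RT; d2-cAMP and anti-cAMP-cryptate added; 1hr RT; 665/615 nm read.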

[17] = target: Beta-2 adrenergic receptor (Homo sapiens) (UniProt P07550); assay: Adrenergic beta2 receptor (ADRB2) small molecule agonists, cell-based qHTS assay (AID 1963593);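 note: CHO cells stably overexpressing human ADRB2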
Outline: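 CHO cells stably over-expressing ADRB2 were plated overnight at 37C, then dosed with compounds plus a stimulation mix containing 100uM IBMX and 25uM Ro-20-1724 for 0.5hr at room temperature. cAMP was measured by HTRF competition, 1hr.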

[18] = target: D(2) dopamine receptor (Homo sapiens) (UniProt P14416); assay: Dopamine D2 receptor (DRD2) small molecule agonists, cell-based qHTS assay (AID 1963594); note: nearly all actives have a fitted effect of over 35% in size
Outline: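 cAMP accumulation in DRD2-HEK293 cells measured by HTRF after 1 h detection; compounds added 10 min before NKH477 (200nM […]) forskolin-analogue stimulation, 30 min at room temperature, with Ro20-1724 present at 0.1 mM final.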

[19] = target: D(2) dopamine receptor (Homo sapiens) (UniProt P14416); assay: Dopamine D2 receptor (DRD2) small molecule antagonists, cell-based qHTS assay (AID 1963595; active = well fitted inhibition curve with a large enough effect in the signal ratio in the repeat runs, with a control signal flat; the % refers to the signal ratio)
Outline: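 HEK293 cells stably expressing DRD2, preincubated with 0.1 mM Ro20-1724 and compounds 10 min, were stimulated with 200 nM NKH477 plus 12 nM quinpirole for 30 min at room temperature; cAMP measured by HTRF (665/620 nm).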

[20] = p53 small molecule agonists, cell-based qHTS assay (AID 1963582; active = well fitted activation curve with a large enough effect in the signal ratio in the repeat runs, not every such curve was filed as active; the % refers to the signal ratio)
Outline: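 Quantitative HTS in p53RE-bla cells: after a 5 h settling period, compounds delivered in DMSO were left on cells for 16 h at 37 C, and reporter induction was measured as fluorescence following 2 h substrate loading.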

Measured: Potency

Chain of D(2) dopamine receptor (Homo sapiens) (P14416 whole entry, looked up): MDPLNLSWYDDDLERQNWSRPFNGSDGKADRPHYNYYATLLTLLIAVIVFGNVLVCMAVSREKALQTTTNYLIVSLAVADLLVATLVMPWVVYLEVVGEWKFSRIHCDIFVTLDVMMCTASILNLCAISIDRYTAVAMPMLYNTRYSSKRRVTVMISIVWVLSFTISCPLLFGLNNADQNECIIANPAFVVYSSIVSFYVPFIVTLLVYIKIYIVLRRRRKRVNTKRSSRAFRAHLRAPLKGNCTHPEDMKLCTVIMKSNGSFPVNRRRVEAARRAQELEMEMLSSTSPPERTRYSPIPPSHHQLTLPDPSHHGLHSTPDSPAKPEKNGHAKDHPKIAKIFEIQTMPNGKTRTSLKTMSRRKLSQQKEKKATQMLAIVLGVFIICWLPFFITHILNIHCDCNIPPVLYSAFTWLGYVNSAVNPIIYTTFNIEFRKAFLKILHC
Chain of Beta-2 adrenergic receptor (Homo sapiens) (P07550 whole entry, looked up): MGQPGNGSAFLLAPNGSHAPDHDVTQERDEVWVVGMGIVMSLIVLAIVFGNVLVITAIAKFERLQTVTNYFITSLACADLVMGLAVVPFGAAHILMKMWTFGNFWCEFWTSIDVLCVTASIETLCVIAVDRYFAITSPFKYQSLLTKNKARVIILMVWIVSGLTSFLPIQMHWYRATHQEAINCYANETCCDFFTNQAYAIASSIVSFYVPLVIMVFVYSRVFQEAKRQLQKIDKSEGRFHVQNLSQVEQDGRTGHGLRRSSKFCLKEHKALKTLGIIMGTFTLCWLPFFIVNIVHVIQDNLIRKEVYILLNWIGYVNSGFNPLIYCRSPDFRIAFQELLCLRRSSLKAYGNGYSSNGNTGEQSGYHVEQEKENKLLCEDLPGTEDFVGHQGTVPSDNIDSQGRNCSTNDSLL
Chain of KiSS-1 receptor (Homo sapiens) (Q969F8 whole entry, looked up): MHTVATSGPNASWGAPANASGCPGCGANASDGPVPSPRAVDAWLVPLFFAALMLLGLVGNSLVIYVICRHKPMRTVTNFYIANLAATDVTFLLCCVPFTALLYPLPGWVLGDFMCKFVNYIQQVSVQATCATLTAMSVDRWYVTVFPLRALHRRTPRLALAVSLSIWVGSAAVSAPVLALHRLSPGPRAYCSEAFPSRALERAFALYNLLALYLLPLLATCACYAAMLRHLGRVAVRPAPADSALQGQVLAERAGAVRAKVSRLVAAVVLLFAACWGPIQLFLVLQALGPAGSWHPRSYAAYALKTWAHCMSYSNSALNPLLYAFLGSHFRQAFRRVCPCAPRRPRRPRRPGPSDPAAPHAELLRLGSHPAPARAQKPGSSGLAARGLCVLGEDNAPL
Chain of Muscarinic acetylcholine receptor M1 (Homo sapiens) (P11229 whole entry, looked up): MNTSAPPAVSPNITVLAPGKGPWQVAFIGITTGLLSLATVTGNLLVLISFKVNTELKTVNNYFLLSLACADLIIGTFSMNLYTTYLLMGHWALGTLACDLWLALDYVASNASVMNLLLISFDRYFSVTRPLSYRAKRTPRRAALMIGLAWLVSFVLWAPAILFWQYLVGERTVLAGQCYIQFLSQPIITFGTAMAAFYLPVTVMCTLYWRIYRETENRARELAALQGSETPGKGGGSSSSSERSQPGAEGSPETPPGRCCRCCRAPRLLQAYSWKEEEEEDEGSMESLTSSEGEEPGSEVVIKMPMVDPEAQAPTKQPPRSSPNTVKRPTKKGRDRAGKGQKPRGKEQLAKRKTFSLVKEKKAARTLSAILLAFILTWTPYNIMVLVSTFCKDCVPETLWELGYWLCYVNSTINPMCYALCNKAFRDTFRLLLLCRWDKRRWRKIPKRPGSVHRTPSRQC
Chain of 5-hydroxytryptamine receptor 2A (Homo sapiens) (P28223 whole entry, looked up): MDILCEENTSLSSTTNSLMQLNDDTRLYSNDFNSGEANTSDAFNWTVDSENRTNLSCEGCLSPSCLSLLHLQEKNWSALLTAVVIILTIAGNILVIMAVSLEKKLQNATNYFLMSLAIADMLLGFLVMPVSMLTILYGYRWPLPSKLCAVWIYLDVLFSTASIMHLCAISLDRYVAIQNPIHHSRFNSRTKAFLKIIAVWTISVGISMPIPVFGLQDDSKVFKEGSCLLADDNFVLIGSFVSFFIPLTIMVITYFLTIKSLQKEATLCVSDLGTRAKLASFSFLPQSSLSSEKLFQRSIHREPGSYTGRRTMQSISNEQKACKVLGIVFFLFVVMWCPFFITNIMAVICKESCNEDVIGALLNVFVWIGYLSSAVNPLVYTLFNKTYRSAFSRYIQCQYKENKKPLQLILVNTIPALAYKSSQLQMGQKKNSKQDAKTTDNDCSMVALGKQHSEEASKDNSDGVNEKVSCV
Chain of Gonadotropin-releasing hormone receptor (Homo sapiens) (P30968 whole entry, looked up): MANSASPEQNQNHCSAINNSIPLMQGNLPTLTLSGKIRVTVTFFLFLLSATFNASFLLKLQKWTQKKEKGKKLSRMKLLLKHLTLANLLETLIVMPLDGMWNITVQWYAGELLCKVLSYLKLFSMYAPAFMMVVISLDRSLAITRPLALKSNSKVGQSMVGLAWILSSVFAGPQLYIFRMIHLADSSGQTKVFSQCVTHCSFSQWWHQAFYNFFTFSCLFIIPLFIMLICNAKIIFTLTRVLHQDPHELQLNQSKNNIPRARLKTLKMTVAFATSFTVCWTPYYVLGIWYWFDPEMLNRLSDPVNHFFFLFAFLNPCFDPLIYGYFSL

O=c1[nH]c2ccccc2c(=O)o1
not listed: [20]
inactive: all other assays above

CCNc1nc(Cl)nc(NCC)n1
not listed: [13]
inactive: all other assays above

CCCCCCCCCCCCBr
not listed: [18] | [19] | [20]
inactive: all other assays above

C=CCSSCC=C
not listed: [17]
inactive: all other assays above

C#CCOC(C(=O)OCCN(C)C)(c1ccccc1)c1ccccc1
not listed: [17]
inactive: all other assays above

Cc1cccc(N)c1C
not listed: [10]
inactive: all other assays above

CCCCN(CC)c1c([N+](=O)[O-])cc(C(F)(F)F)cc1[N+](=O)[O-]
inactive: all assays above
